Experimental data reported in PubChem BioAssay.
Active and inactive are the calls of the source.

Tests used:
[1] = small molecules captured by biotinylated probe aFSTL3 – biochemical, small-molecule microarray, fluorescence 635/667, stem cell growth factor project, primary screen (AID 1064); conditions: higher = more signal;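 also: measures binding of the biotinylated anti-FSTL3 antibody to printed compounds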
[2] = binders from COS7 lysate, DM2A8 probe, primary screen, torsin A project, cell lysate, small-molecule microarray, fluorescence 635/667 (AID 1065); conditions: higher = more signal, COS7 lysate expressing mutant human TOR1A
[3] = small molecules captured by biotinylated probe aFGF2 – biochemical, small-molecule microarray, fluorescence 635/667, stem cell growth factor project, primary screen (AID 1067); conditions: higher = more signal;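 also: measures binding of biotinylated aFGF2 protein to printed compounds on slides; z-score merges feature fluorescence and signal-to-noise across triplicate slides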
[4] = small molecules captured by biotinylated probe aFGF10 – biochemical, small-molecule microarray, fluorescence 635/667, stem cell growth factor project, primary screen (AID 1071); conditions: higher = more signal;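 also: score merges 667 nm spot intensity and signal to noise from triplicate slides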
[5] = target: Neurogenic locus notch homolog protein 2 (Homo sapiens) (UniProt Q04721); experiment: small molecules binding Notch2 protein – biochemical, small-molecule microarray, 635 nm fluorescence, stem cell growth factors, primary screen (AID 1073); conditions: higher = more signal
Sequence of Neurogenic locus notch homolog protein 2 (Homo sapiens) (Q04721 whole entry, looked up, canonical isoform): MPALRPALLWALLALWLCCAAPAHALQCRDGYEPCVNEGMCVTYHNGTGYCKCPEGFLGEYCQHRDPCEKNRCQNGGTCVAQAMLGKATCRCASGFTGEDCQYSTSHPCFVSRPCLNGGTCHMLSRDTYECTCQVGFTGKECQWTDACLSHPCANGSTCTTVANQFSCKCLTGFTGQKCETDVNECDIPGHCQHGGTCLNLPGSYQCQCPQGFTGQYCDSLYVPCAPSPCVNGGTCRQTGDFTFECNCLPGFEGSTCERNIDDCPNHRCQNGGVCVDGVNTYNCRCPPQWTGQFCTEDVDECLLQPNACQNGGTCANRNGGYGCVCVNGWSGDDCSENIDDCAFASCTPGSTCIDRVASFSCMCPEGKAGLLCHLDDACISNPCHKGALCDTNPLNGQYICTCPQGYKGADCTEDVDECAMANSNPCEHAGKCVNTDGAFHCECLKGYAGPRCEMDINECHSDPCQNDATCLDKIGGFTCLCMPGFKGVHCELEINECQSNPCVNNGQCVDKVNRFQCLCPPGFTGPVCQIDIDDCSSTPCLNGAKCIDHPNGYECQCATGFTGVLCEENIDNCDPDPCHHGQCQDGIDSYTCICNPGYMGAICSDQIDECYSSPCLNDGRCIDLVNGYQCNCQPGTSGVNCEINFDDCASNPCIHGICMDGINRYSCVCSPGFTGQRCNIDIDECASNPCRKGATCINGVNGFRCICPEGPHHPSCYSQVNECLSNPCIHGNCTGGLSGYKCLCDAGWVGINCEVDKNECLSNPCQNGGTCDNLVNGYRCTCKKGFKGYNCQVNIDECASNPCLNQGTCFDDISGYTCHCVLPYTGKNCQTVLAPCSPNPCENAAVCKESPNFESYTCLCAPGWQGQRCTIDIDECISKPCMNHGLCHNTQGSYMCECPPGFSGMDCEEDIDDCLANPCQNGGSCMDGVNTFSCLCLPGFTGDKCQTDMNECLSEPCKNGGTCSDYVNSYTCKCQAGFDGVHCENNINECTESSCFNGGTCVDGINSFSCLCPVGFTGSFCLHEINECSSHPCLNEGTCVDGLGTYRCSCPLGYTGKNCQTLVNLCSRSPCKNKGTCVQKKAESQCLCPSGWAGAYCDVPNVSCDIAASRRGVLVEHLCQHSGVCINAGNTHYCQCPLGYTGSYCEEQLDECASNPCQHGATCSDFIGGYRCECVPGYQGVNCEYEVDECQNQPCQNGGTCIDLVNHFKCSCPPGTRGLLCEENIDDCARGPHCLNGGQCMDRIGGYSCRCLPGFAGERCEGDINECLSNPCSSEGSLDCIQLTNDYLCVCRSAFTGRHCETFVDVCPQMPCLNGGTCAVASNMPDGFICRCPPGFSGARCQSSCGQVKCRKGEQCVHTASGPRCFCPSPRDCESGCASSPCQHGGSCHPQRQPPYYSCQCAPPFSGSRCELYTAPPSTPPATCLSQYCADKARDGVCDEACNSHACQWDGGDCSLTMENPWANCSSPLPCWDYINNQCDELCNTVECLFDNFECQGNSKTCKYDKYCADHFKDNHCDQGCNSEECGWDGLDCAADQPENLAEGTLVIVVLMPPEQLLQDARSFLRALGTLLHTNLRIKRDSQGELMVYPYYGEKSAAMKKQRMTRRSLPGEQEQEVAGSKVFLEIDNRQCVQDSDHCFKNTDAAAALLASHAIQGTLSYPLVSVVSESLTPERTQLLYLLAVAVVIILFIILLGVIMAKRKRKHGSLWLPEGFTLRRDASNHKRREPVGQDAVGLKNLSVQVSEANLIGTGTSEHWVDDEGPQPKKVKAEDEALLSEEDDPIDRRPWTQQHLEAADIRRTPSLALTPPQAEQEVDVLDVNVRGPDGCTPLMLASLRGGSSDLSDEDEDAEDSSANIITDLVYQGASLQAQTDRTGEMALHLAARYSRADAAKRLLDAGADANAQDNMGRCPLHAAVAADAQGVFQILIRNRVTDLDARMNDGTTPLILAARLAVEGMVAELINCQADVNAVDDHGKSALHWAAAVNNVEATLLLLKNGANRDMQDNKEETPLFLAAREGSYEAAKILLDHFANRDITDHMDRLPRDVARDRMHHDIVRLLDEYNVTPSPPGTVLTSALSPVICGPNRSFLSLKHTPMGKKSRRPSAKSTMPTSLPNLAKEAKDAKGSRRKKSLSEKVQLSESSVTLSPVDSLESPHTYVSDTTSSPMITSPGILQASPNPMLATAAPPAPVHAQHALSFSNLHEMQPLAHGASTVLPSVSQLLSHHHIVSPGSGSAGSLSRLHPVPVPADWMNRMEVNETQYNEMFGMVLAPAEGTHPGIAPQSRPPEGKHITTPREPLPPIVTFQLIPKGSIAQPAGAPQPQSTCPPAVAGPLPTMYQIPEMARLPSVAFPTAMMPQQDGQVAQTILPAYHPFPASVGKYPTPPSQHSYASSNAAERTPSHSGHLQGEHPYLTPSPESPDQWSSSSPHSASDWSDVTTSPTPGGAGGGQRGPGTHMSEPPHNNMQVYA

[6] = target: Pro-neuregulin-1, membrane-bound isoform (Homo sapiens) (UniProt Q02297); experiment: small molecules binding neuregulin-1 protein – biochemical, small-molecule microarray, fluorescence 635/667, psychiatric disease protein project, primary screen (AID 1075); conditions: NRG1 binding, 635 nm fluorescence, higher = more signal;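 also: score combines 667 nm spot fluorescence with signal to noise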
Sequence of Pro-neuregulin-1, membrane-bound isoform (Homo sapiens) (Q02297 whole entry, looked up, the tested form may be a part, canonical isoform): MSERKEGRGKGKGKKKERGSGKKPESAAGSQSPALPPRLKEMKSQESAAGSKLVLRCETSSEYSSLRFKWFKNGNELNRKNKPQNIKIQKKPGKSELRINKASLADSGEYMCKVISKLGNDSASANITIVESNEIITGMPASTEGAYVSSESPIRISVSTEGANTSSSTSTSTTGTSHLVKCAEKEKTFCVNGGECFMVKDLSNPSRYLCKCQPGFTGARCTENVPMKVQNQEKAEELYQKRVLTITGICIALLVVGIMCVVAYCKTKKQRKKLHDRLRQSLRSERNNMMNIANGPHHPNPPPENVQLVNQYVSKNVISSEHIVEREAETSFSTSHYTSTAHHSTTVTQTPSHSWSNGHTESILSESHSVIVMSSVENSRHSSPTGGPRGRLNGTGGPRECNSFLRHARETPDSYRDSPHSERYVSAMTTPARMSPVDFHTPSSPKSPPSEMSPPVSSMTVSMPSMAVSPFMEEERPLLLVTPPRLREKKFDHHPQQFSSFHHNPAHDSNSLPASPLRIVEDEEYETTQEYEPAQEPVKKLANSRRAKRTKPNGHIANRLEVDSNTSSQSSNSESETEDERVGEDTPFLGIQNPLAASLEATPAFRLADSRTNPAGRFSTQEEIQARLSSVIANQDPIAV

[7] = system: Neuregulin-1 EGF-like domain; experiment: small molecules binding NRG1 EGF domain – biochemical, small-molecule microarray, 635 nm fluorescence, primary screen (AID 1081); conditions: higher = more signal;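 also: binding of the protein to compounds printed on small-molecule microarray slides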
[8] = FRG1 expression reporter modulators in myotubes – cell-based, C2C12 myotubes, firefly/Renilla luciferase, luminescence, FRG1 inhibition for FSHD, primary screen (AID 1084); conditions: FRG1 promoter luciferase, higher = more signal, called active from +8 up or from −8 down
[9] = small molecules captured by biotinylated probe aFST – biochemical, small-molecule microarray, fluorescence 635/667, stem cell growth factor project, primary screen (AID 1086); conditions: higher = more signal;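 also: score merges 667 nm fluorescence with signal-to-noise of each printed compound spot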
[10] = binders of probe aHhip on microarray, primary screen, stem cell growth factor project, biochemical, small-molecule microarray, fluorescence 635/667 (AID 1087); conditions: higher = more signal;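 also: score merges spot fluorescence at 667nm with spot signal to noise ratio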
[11] = system: PRMT1 (protein arginine N-methyltransferase 1); experiment: small molecules binding arginine methyltransferase PRMT1 – biochemical, small-molecule microarray, 635 nm fluorescence, primary screen (AID 1088); conditions: higher = more signal;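 also: binding of Prmt1 protein to compounds spotted on small-molecule microarray slides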
[12] = growth effects on S. cerevisiae YJM789 – YJM789 clinical isolate, OD600, 24 h, basal, primary screen (AID 1089); conditions: higher = more signal, called active from +8 up or from −8 down;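 also: growth of clinical yeast isolate S. cerevisiae YJM 789 seeded 1000 cells per well; test concentration not given here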
[13] = S. pombe growth modifiers, basal conditions – strain 972, OD600, 24 h, no modulator, primary screen (AID 1090);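 also: basal condition with compound alone and no growth modifier present; test concentration not given here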; conditions: S. pombe 972 growth, higher = more signal, called active from +8 up or from −8 down
[14] = budding yeast growth modifiers under rapamycin – strain BY4716, OD600, 96 h, primary screen (AID 1091); also: test concentration not given here; conditions: S. cerevisiae BY4716 + rapamycin, higher = more signal, called active from +8 up or from −8 down
[15] = target: Torsin-1A-interacting protein 2 (Homo sapiens) (UniProt Q8NFQ8); experiment: small molecules binding lysate-expressed LULL1 – cell lysate, human LULL1 lysate, 635/667 nm fluorescence, primary screen (AID 1092); conditions: small-molecule microarray, hLULL1 lysate binding, 635 nm fluorescence; higher = more signal;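 also: probe is lysate of COS7 cells overexpressing human LULL1; score merges per-feature 667 nm fluorescence with signal-to-noise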
Sequence of Torsin-1A-interacting protein 2 (Homo sapiens) (Q8NFQ8 whole entry, looked up): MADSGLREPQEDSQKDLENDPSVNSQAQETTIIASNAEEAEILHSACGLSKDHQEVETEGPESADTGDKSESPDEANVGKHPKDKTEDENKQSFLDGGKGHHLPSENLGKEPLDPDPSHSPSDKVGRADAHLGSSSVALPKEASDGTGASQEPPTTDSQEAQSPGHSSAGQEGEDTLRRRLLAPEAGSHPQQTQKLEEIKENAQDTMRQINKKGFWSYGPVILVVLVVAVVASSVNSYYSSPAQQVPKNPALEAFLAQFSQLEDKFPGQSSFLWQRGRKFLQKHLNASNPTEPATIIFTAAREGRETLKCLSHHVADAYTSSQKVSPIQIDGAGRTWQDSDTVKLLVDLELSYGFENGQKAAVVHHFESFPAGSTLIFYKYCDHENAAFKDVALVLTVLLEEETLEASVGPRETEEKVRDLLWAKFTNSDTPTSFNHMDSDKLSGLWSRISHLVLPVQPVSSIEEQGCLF

[16] = optical density change of DRC41 E. coli – strain DRC41, OD650, 24 h, E. coli filamentation project, primary screen (AID 1093);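 also: MC1000 strain lacking acrAB efflux and sulA so SOS filamentation is blocked; test concentration not given here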; conditions: E. coli DRC41 growth, higher = more signal, called active from +8 up or from −8 down
[17] = probe aLefty2 binding to arrayed compounds – biochemical, biotinylated probe, 635/667 nm fluorescence, primary screen (AID 1094); conditions: small-molecule microarray, higher = more signal;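 also: score merges spot fluorescence near 667 nm with spot signal-to-noise ratio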
[18] = system: Noggin (protein binding on small-molecule microarray); experiment: small molecules binding Noggin protein – biochemical, 635/667 nm fluorescence, primary screen (AID 1095); conditions: 635 nm fluorescence, higher = more signal;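 also: score merges 667 nm feature fluorescence with signal to noise over triplicate slides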
[19] = target: Neurogenic locus notch homolog protein 3 (Homo sapiens) (UniProt Q9UM47); experiment: small molecules binding NOTCH3 protein – biochemical, 635/667 nm fluorescence, primary screen (AID 1096); conditions: small-molecule microarray, 635 nm fluorescence, higher = more signal
[20] = probe aEGFR binding to arrayed compounds – biochemical, biotinylated probe, 635/667 nm fluorescence, primary screen (AID 1097); conditions: small-molecule microarray, higher = more signal;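 also: probe is a biotinylated anti-EGFR antibody binding compounds printed on slides; score combines fluorescence near 667 nm and signal to noise of each spot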

Compound: COCCOC(=O)N1C(=O)[C@@]2(c3cc(C#Cc4ccc(OC)cc4)ccc31)[C@H](C(=O)Nc1nc3ccccc3s1)[C@H]1C(=O)O[C@H](c3ccccc3)[C@H](c3ccccc3)N1[C@@H]2c1ccc(O)cc1
- composite z-score [1]: 0.0683
- composite z-score [2]: -0.164
- composite z-score [3]: 0.0289
- composite z-score [4]: 0.445
- composite z-score [5]: 1.06
- composite z-score [6]: 1.19
- composite z-score [7]: 1.22
- z-score [8]: 2.65 (inactive)
- composite z-score [9]: 0.286
- composite z-score [10]: 0.282
- composite z-score [11]: 1.55
- z-score [12]: 0.903 (inactive)
- z-score [13]: 0.842 (inactive)
- z-score [14]: 1.16 (inactive)
- composite z-score [15]: 2.74
- z-score [16]: 1.57 (inactive)
- composite z-score [17]: -0.0071
- composite z-score [18]: 1.55
- composite z-score [19]: 1.08
- composite z-score [20]: 0.213

Compound: CC(=O)c1ccc(C(O)C2C=CC3C(=O)N(c4ccccc4)C(=O)C3N2Nc2ccc(C#N)cc2)cc1 (stereo not given)
- composite z-score [1]: 0.0415
- composite z-score [2]: 0.233
- composite z-score [3]: -0.122
- composite z-score [4]: -0.0474
- composite z-score [5]: 0.833
- composite z-score [6]: 1.5
- composite z-score [7]: 0.609
- z-score [8]: -0.0141 (inactive)
- composite z-score [9]: 0.766
- composite z-score [10]: -0.0645
- composite z-score [11]: 0.155
- z-score [12]: -0.623 (inactive)
- z-score [13]: 1.04 (inactive)
- z-score [14]: 2.05 (inactive)
- composite z-score [15]: 3.76
- z-score [16]: -0.963 (inactive)
- composite z-score [17]: -0.103
- composite z-score [18]: -0.442
- composite z-score [19]: 0.352
- composite z-score [20]: 0.0753

Compound: COCCCNC(=O)[C@@]1(Cc2ccccc2N=[N+]=[N-])N=C(c2ccc(OCCCO)cc2)O[C@H]1c1ccccc1
- composite z-score [1]: 0.6
- composite z-score [2]: 2.55
- composite z-score [3]: 0.153
- composite z-score [4]: 0.904
- composite z-score [5]: 0.629
- composite z-score [6]: 1.38
- composite z-score [7]: 1.17
- z-score [8]: -1.98 (inactive)
- composite z-score [9]: 0.404
- composite z-score [10]: 0.212
- composite z-score [11]: 1.55
- z-score [12]: -0.22 (inactive)
- z-score [13]: -1.17 (inactive)
- z-score [14]: 0.388 (inactive)
- composite z-score [15]: 3.1
- z-score [16]: 0.478 (inactive)
- composite z-score [17]: 0.0894
- composite z-score [18]: 0.923
- composite z-score [19]: 0.74
- composite z-score [20]: -0.096

Compound: COc1ccc(CCNC(=O)[C@@]2(Sc3ccc(C)cc3)CC(=O)N(C3Cc4ccccc4C3)[C@@H]2c2ccc(CO)cc2)cc1
- composite z-score [1]: 0.183
- composite z-score [2]: 0.737
- composite z-score [3]: 0.153
- composite z-score [4]: -0.0334
- composite z-score [5]: 1.43
- composite z-score [6]: 0.591
- composite z-score [7]: 1.29
- z-score [8]: -3.33 (inactive)
- composite z-score [9]: 0.384
- composite z-score [10]: 0.866
- composite z-score [11]: 1.54
- z-score [12]: 0.593 (inactive)
- z-score [13]: -0.468 (inactive)
- z-score [14]: 0.707 (inactive)
- composite z-score [15]: 1.88
- z-score [16]: -1.79 (inactive)
- composite z-score [17]: 0.0511
- composite z-score [18]: 2.07
- composite z-score [19]: 1.02
- composite z-score [20]: 0.0707

Compound: O=C(NCC(F)(F)F)[C@@H]1c2ccccc2C(=O)N(Cc2ccccc2C(F)(F)F)[C@H]1c1ccc(CO)cc1
- composite z-score [1]: 0.597
- composite z-score [2]: -0.0704
- composite z-score [3]: -0.156
- composite z-score [4]: 0.424
- composite z-score [5]: -0.169
- composite z-score [6]: 0.997
- composite z-score [7]: 1.3
- z-score [8]: -1.49 (inactive)
- composite z-score [9]: -0.181
- composite z-score [10]: 0.113
- composite z-score [11]: 0.928
- z-score [12]: -0.268 (inactive)
- z-score [13]: -0.205 (inactive)
- z-score [14]: -0.503 (inactive)
- composite z-score [15]: 1.28
- z-score [16]: 0.31 (inactive)
- composite z-score [17]: -0.062
- composite z-score [18]: -0.416
- composite z-score [19]: -0.258
- composite z-score [20]: -0.274

Compound: C=C[C@@H](OC)[C@H](OC(=O)Nc1ccc(SC)cc1)c1ccc(O)c(F)c1
- composite z-score [1]: 0.0213
- composite z-score [2]: 0.5
- composite z-score [3]: -0.0024
- composite z-score [4]: 0.362
- composite z-score [5]: -0.0166
- composite z-score [6]: 1.25
- composite z-score [7]: 1.35
- z-score [8]: 3.87 (inactive)
- composite z-score [9]: 0.2
- composite z-score [10]: -0.069
- composite z-score [11]: 1.56
- z-score [12]: 1.05 (inactive)
- z-score [13]: 0.123 (inactive)
- z-score [14]: 1.65 (inactive)
- composite z-score [15]: 2.58
- z-score [16]: 0.374 (inactive)
- composite z-score [17]: -0.0654
- composite z-score [18]: 0.808
- composite z-score [19]: 0.185
- composite z-score [20]: -0.126

Compound: CCOC(=O)c1ccc(NC(=O)O[C@H]2[C@H](OC(=O)Nc3ccc4c(c3)OCO4)[C@H](OC(=O)Nc3ccc4c(c3)OCO4)[C@@H](OC)O[C@@H]2CO)cc1
- composite z-score [1]: 0.237
- composite z-score [2]: 0.807
- composite z-score [3]: 0.129
- composite z-score [4]: 1.14
- composite z-score [5]: 1.59
- composite z-score [6]: 0.898
- composite z-score [7]: 1.3
- z-score [8]: 1.08 (inactive)
- composite z-score [9]: 0.792
- composite z-score [10]: 0.28
- composite z-score [11]: 1.54
- z-score [12]: 1.21 (inactive)
- z-score [13]: 1.57 (inactive)
- z-score [14]: 6.12 (inactive)
- composite z-score [15]: 3.1
- z-score [16]: 0.62 (inactive)
- composite z-score [17]: 0.17
- composite z-score [18]: 1.34
- composite z-score [19]: 1.06
- composite z-score [20]: 0.251

Compound: [N-]=[N+]=NCc1ccccc1[C@H]1OC(c2ccc(OCCCO)cc2)=N[C@@]1(CCS(=O)(=O)c1ccccc1)C(=O)NCC(O)CO (stereo not given in full)
- composite z-score [1]: 0.115
- composite z-score [2]: -0.191
- composite z-score [3]: 0.252
- composite z-score [4]: 0.564
- composite z-score [5]: 1.47
- composite z-score [6]: 1.25
- composite z-score [7]: 1.36
- z-score [8]: 0.515 (inactive)
- composite z-score [9]: 1.46
- composite z-score [10]: 0.126
- composite z-score [11]: 1.56
- z-score [12]: 0.633 (inactive)
- z-score [13]: -0.107 (inactive)
- z-score [14]: 3.65 (inactive)
- composite z-score [15]: 3.79
- z-score [16]: -0.28 (inactive)
- composite z-score [17]: 0.0761
- composite z-score [18]: 0.286
- composite z-score [19]: 1.06
- composite z-score [20]: 0.178

Compound: COC(=O)C1=CC(CCCO)=CC(C2CC2)N(C)C=C1C(=O)OC (stereo not given)
- composite z-score [1]: 0.0334
- composite z-score [2]: -0.144
- composite z-score [3]: -0.101
- composite z-score [4]: -0.0269
- composite z-score [5]: 0.448
- composite z-score [6]: 2.06
- composite z-score [7]: 0.935
- z-score [8]: -0.327 (inactive)
- composite z-score [9]: -0.308
- composite z-score [10]: -0.0994
- composite z-score [11]: 0.723
- z-score [12]: -1.81 (inactive)
- z-score [13]: -0.761 (inactive)
- z-score [14]: -1.62 (inactive)
- composite z-score [15]: 2.79
- z-score [16]: -0.705 (inactive)
- composite z-score [17]: -0.117
- composite z-score [18]: -0.178
- composite z-score [19]: -0.752
- composite z-score [20]: -0.43

Compound: C=C(/C(=C/C[C@H](OC(C)=O)c1cccc(OCCO)c1)c1cnc2ccccc2c1)C(C)C
- composite z-score [1]: -0.104
- composite z-score [2]: 0.21
- composite z-score [3]: -0.108
- composite z-score [4]: 0.459
- composite z-score [5]: 1.56
- composite z-score [6]: 0.35
- composite z-score [7]: 0.914
- z-score [8]: -0.127 (inactive)
- composite z-score [9]: -0.241
- composite z-score [10]: -0.0618
- composite z-score [11]: 0.684
- z-score [12]: 1.9 (inactive)
- z-score [13]: -0.3 (inactive)
- z-score [14]: 1.35 (inactive)
- composite z-score [15]: 1.03
- z-score [16]: 0.172 (inactive)
- composite z-score [17]: -0.0888
- composite z-score [18]: 0.608
- composite z-score [19]: 0.778
- composite z-score [20]: 0.386
